Experimental data taken from PubChem BioAssay (NCATS).
Results filed as inconclusive are left out. Activity calls are given as the source filed them. Calls come from the whole dose curve; as a rule, active = well fitted curve in the direction sought with a large enough effect; inconclusive = small, poorly fitted or top-dose-only effect, or another doubt; inactive = no such curve, though single readings can be large; an effect the other way counts as inactive or inconclusive.

Legend:
CRL-7250 = normal cell line; experiment: Cytotoxic Profiling of Annotated Libraries Using Quantitative High-Throughput Screening (AID 1296008); details: Five cell lines viability, CellTiter-Glo ATP luminescence, 48-72 h; max response: hits give low values; note: nearly all actives have a fitted effect of over 60% in size; for max response: % is set by controls: 0 for no effect and ±100 for the full control effect
Summary of the method: (§1)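 Cells exposed to compounds for 48 or 72 hr at 37 degrees Celsius. Viability read as ATP-coupled luminescence with CellTiter-Glo after 10 min at room temperature.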

HEK293 = experiment: as above; details: Five cell lines viability, CellTiter-Glo ATP luminescence, 48-72 h; max response: hits give low values
Summary of the method: as §1

HaCat [1] = experiment: as above; details: Five cell lines viability, CellTiter-Glo ATP luminescence, 48-72 h; max response: hits give low values
Summary of the method: as §1

KB-3-1 = experiment: as above; details: Five cell lines viability, CellTiter-Glo ATP luminescence, 48-72 h; max response: hits give low values
Summary of the method: as §1

NIH3T3 [2] = experiment: as above; details: Five cell lines viability, CellTiter-Glo ATP luminescence, 48-72 h; max response: hits give low values
Summary of the method: as §1

HACAT [3] = experiment: qHTS assay to identify novel small-molecules to repurpose for Merkel cell carcinoma treatment (AID 1296009); details: MCC and control cell lines, CellTiter-Glo viability, 72 h; at 44.8 µM (top of the series) unless noted; note: nearly all actives have a fitted effect of over 60% in size
Summary of the method: (§2)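 Cells were treated for 72 hr at 37 degree celsius with compounds in 8- or 11-point dose response. Viability was read by CellTiter-Glo luminescence, normalized to no-cell (cytotoxicity) and DMSO controls.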

NIH3T3 [4] = experiment: as above; details: MCC and control cell lines, CellTiter-Glo viability, 72 h; at 44.8 µM (top of the series) unless noted
Summary of the method: as §2

C33A = experiment: Primary qHTS to identify gynecologic anti-cancer compounds using libraries of approved drugs and bioactive compounds (AID 1345084); details: Gynecologic cancer cell panel viability, ATPlite luminescence, 48 h; series mostly up to 57.5 µM; note: % is set by controls: 0 for no effect and ±100 for the full control effect; nearly all actives have a fitted effect of over 55% in size
Summary of the method: (§3)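 Cells, 1,000 per well, plated 16 h, then exposed 48 h at 37 C to compounds. Viability by ATPlite luminescence after 15 min at room temperature.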

CAOV3 = experiment: as above; details: Gynecologic cancer cell panel viability, ATPlite luminescence, 48 h; series mostly up to 57.5 µM
Summary of the method: as §3

CASKI = experiment: as above; details: Gynecologic cancer cell panel viability, ATPlite luminescence, 48 h; series mostly up to 57.5 µM
Summary of the method: as §3

Es-2 = experiment: as above; details: Gynecologic cancer cell panel viability, ATPlite luminescence, 48 h; series mostly up to 57.5 µM
Summary of the method: as §3

HeLa = experiment: as above; details: Gynecologic cancer cell panel viability, ATPlite luminescence, 48 h; series mostly up to 57.5 µM
Summary of the method: as §3

Hek293T = experiment: as above; details: Gynecologic cancer cell panel viability, ATPlite luminescence, 48 h, control line for the selectivity index; series mostly up to 57.5 µM
Summary of the method: as §3

JEG-3 = experiment: as above; details: Gynecologic cancer cell panel viability, ATPlite luminescence, 48 h; series mostly up to 57.5 µM
Summary of the method: as §3

COCc1c(O)c(C(=O)O)c(C)c2c1OC(=O)c1c(C)cc(O)c(CO)c1O2
inactive: max response (CRL-7250) 0.001% | max response (HEK293) -3.82% | outcome (HaCat [1]) | outcome (KB-3-1) | outcome (NIH3T3 [2]) | outcome (HACAT [3]) | outcome (NIH3T3 [4]) | Potency (C33A) | Potency (CAOV3) | outcome (CASKI) | Potency (Es-2) | Potency (HeLa) | Potency (Hek293T) | Potency (JEG-3)

CC(=O)N[C@H](Cc1c[nH]c2ccccc12)C(=O)OCc1cc(C(F)(F)F)cc(C(F)(F)F)c1
inactive: max response (CRL-7250) -4.46% | max response (HEK293) -2.25% | outcome (HaCat [1]) | outcome (KB-3-1) | outcome (NIH3T3 [2]) | outcome (HACAT [3]) | outcome (NIH3T3 [4]) | Potency (C33A) | Potency (CAOV3) | outcome (CASKI) | Potency (Es-2) | Potency (HeLa) | Potency (Hek293T) | Potency (JEG-3)

C=C1C(=O)O[C@@H]2C[C@]3(C)[C@@H](CCC(C)=O)[C@@H]3C[C@H]12
inactive: max response (CRL-7250) 4.44% | max response (HEK293) -12.9% | outcome (HaCat [1]) | max response (KB-3-1) 2.7% | outcome (NIH3T3 [2]) | outcome (HACAT [3]) | outcome (NIH3T3 [4]) | Potency (C33A) | Potency (CAOV3) | outcome (CASKI) | Potency (Es-2) | Potency (HeLa) | Potency (Hek293T) | Potency (JEG-3)

COC(=O)C1=CO[C@@H](O[C@@H]2O[C@H](CO)[C@@H](O)[C@H](O)[C@H]2O)[C@@H]2[C@@H](C)[C@@H](O)C(O)[C@H]12 (some centres undefined)
inactive: max response (CRL-7250) -0.07% | max response (HEK293) -12.7% | outcome (HaCat [1]) | outcome (KB-3-1) | outcome (NIH3T3 [2]) | outcome (HACAT [3]) inactive [at 17.4 µM] | outcome (NIH3T3 [4]) inactive [at 17.4 µM] | Potency (C33A) | Potency (CAOV3) | outcome (CASKI) | Potency (Es-2) | Potency (HeLa) | Potency (Hek293T) | Potency (JEG-3)

COc1cc(C(=O)OC[C@H]2O[C@@H](OC(C)(C)C(=O)O)[C@H](O)[C@@H](O)[C@@H]2O)cc(OC)c1O
inactive: max response (CRL-7250) -2.21% | max response (HEK293) -6.34% | outcome (HaCat [1]) | outcome (KB-3-1) | outcome (NIH3T3 [2]) | outcome (HACAT [3]) inactive [at 17.4 µM] | outcome (NIH3T3 [4]) inactive [at 17.4 µM] | Potency (C33A) | Potency (CAOV3) | outcome (CASKI) | Potency (Es-2) | Potency (HeLa) | Potency (Hek293T) | Potency (JEG-3)

C=C[C@H]1[C@H](O[C@@H]2O[C@H](CO)[C@@H](O)[C@H](OC(=O)/C=C/c3ccc(O)c(OC)c3)[C@H]2O)OC=C2C(=O)OCC[C@]21O
inactive: max response (CRL-7250) -3.95% | max response (HEK293) -3.81% | outcome (HaCat [1]) | max response (KB-3-1) 6.87% | outcome (NIH3T3 [2]) | outcome (HACAT [3]) inactive [at 17.4 µM] | outcome (NIH3T3 [4]) inactive [at 17.4 µM] | Potency (C33A) | Potency (CAOV3) | outcome (CASKI) | Potency (Es-2) | Potency (HeLa) | Potency (Hek293T) | Potency (JEG-3)

COc1cc2c(c(OC)c1O)C(c1ccc(O)cc1)C1C(=O)OC3C(COC(=O)C1=C2)OC(CO)(OC1OC(COC(=O)/C=C/c2ccc(OC4OC(C)C(O)C(O)C4O)cc2)C(O)C(O)C1O)C3O (centres undefined)
inactive: max response (CRL-7250) 2.78% | max response (HEK293) -18.4% | outcome (HaCat [1]) | max response (KB-3-1) -2.91% | outcome (NIH3T3 [2]) | outcome (HACAT [3]) inactive [at 9.27 µM] | outcome (NIH3T3 [4]) inactive [at 9.27 µM] | activity change, negative = cytotoxicity (C33A) 12% [at 11.6 µM] | activity change, negative = cytotoxicity (CAOV3) -2.13% [at 11.6 µM] | activity change, negative = cytotoxicity (CASKI) 3.12% [at 11.6 µM] | activity change, negative = cytotoxicity (Es-2) 0.658% [at 11.6 µM] | activity change, negative = cytotoxicity (HeLa) -0.142% [at 11.6 µM] | activity change, negative = cytotoxicity (Hek293T) 7.04% [at 11.6 µM] | activity change, negative = cytotoxicity (JEG-3) 8.95% [at 11.6 µM]

COc1cccc(C)c1C(=O)O[C@@H]1C[C@H](O[C@H]2[C@H](O)C[C@H](O[C@@H]3CCC[C@H]4[C@H]3C=C[C@@H]3CCCC/C=C/[C@H]5C=C(C(=O)O)[C@@H](C)C[C@@]56OC(=O)C(=C6O)OC(=O)[C@@]34C)O[C@@H]2C)O[C@H](C)[C@H]1O
inactive: max response (CRL-7250) -2.06% | max response (HEK293) -11.9% | outcome (HaCat [1]) | max response (KB-3-1) 6.21% | outcome (NIH3T3 [2]) | outcome (HACAT [3]) inactive [at 9.27 µM] | outcome (NIH3T3 [4]) inactive [at 9.27 µM] | activity change, negative = cytotoxicity (C33A) 10.8% [at 11.6 µM] | activity change, negative = cytotoxicity (CAOV3) 3.73% [at 11.6 µM] | activity change, negative = cytotoxicity (CASKI) 10.4% [at 11.6 µM] | activity change, negative = cytotoxicity (Es-2) 4.28% [at 11.6 µM] | activity change, negative = cytotoxicity (HeLa) 1.33% [at 11.6 µM] | activity change, negative = cytotoxicity (Hek293T) 3.45% [at 11.6 µM] | activity change, negative = cytotoxicity (JEG-3) -0.859% [at 11.6 µM]

C/C=C/C=C/C(O)=C1/C(=O)[C@]2(C)C(=O)[C@@](C)(O)[C@H]1[C@H]([C@@]1(C)OC(=O)C(C)=C1O)[C@H]2C(=O)CC/C=C/C
inactive: outcome (CRL-7250) | max response (HEK293) -3.93% | outcome (HaCat [1]) | outcome (KB-3-1) | outcome (NIH3T3 [2]) | outcome (HACAT [3]) inactive [at 17.4 µM] | outcome (NIH3T3 [4]) inactive [at 17.4 µM] | Potency (C33A) | Potency (CAOV3) | outcome (CASKI) | Potency (Es-2) | Potency (HeLa) | Potency (Hek293T) | Potency (JEG-3)

Cc1cc(-n2c(=O)[nH]c(=O)n(C)c2=O)ccc1Oc1ccc(SC(F)(F)F)cc1
inactive: max response (CRL-7250) -0.879% | max response (HEK293) 4.1% | outcome (HaCat [1]) | max response (KB-3-1) 1.4% | outcome (NIH3T3 [2]) | outcome (HACAT [3]) | outcome (NIH3T3 [4]) | Potency (C33A) | Potency (CAOV3) | outcome (CASKI) | Potency (Es-2) | Potency (HeLa) | Potency (Hek293T) | Potency (JEG-3)

COC(=O)c1c(CC=C(C)C)c(OC2OC(CO)C(O)C(O)C2O)c2ccccc2c1OC1OC(CO)C(O)C(O)C1O (centres undefined)
inactive: outcome (CRL-7250) | max response (HEK293) -10.1% | outcome (HaCat [1]) | outcome (KB-3-1) | outcome (NIH3T3 [2]) | outcome (HACAT [3]) inactive [at 17.4 µM] | outcome (NIH3T3 [4]) inactive [at 17.4 µM] | Potency (C33A) | Potency (CAOV3) | outcome (CASKI) | Potency (Es-2) | Potency (HeLa) | Potency (Hek293T) | Potency (JEG-3)
